The structures appear in SMILES notation. Among all 13,000 compounds or so, about 3,200 (25%) showed an effect of 50% or more. Some of the results follow.

The text below walks through data of PMC4552634, “A New Set of Chemical Starting Points with Plasmodium falciparum Transmission-Blocking Potential for Antimalarial Drug Discovery” (PLoS ONE, 2015).

In this test the test system is P. falciparum stage V gametocytes. Also noted: BacTiter-Glo ATP luminescence viability of purified stage V gametocytes in 384-well plates, per cent inhibition versus DMSO. The following applies: 48 h, 5 µM; inhibitor.
What is called % Inhibition is the change of the read-out against control, counted positive when it falls. For `O=C(O)C(F)(F)F.c1cc(CNCCc2ccncc2)cc(-c2ccc(-c3nc4ccccc4[nH]3)s2)c1` [TCMDC-132842], the “% Inhibition” value is given as -14.4%. For `Cn1cnc2c(Nc3ccncc3)nc(-c3ccc4ccccc4c3)nc21` [TCMDC-141131] the value was -3.392%; for `CCCCC(O)c1cc(O)c2c(c1)OC(C)(C)CC2C1=CCN(Cc2ccc3ccccc3c2)CC1` (stereo not drawn) [TCMDC-131420], -23.67%. Take `O=C(NCCN1CCOCC1)c1ccc(O)c(-c2cccc(C(F)(F)F)c2)c1` [TCMDC-140162]: the “% Inhibition” value is 21.52%. For `Nc1ccc(Oc2ccc(Cc3cnc(N)nc3N)cc2)cc1` [TCMDC-137904] the value was -3.731%. For `COc1ccc2ncc(F)c(CCN3CC[C@@H](CNCc4cc5c(cn4)OCS5)C3)c2n1` [TCMDC-135643] the value was 33.53%. Consider `CN(C)c1ccc(CN2CCC(NC(=O)c3ccc(-c4ccccc4Cl)s3)CC2)cc1` [TCMDC-134328], for which the “% Inhibition” value is reported as -0.5721%. For `CC[C@H]1CN2CC[C@@H]1C[C@H]2[C@H](O)c1ccnc2ccc(OC)cc12` [TCMDC-142003] the value was 82.89%. For `C(=Cc1nc2ccccc2s1)c1ccc2c(c1)OCCO2` [TCMDC-124539] the value was 68.35%; for `COc1cc(-c2ccc3c(-c4ccc(C(=O)N5CCN(C)CC5)cc4)[nH]nc3n2)cc(OC)c1OC` [TCMDC-124890], 40.62%. For `O=C(NC1CC1)c1cnc(N2CCC(Oc3ccc(Cl)cc3)CC2)c(Cl)c1` [TCMDC-134040] the value was 28.34%; for `CC(=O)Nc1nc(C(=O)Nc2ccc(-c3cccc(-c4nc5ccccc5[nH]4)c3)cc2)cs1` [TCMDC-137120], 25.25%; for `COc1cccc(Nc2nc(C)cc(NCc3ccc(-c4c(C)noc4C)cc3)n2)c1` [TCMDC-133451], 9.249%. With `CCOC(=O)c1c(C)n(C2CCCCCC2)c2cc(Br)c(O)cc12` [TCMDC-124588], the “% Inhibition” value is reported as -95.43%.

Consider `CN1CCCC1CCNC(=O)[C@H](CC1CCCCC1)NC(=O)c1ccc(O)c(-c2ccc(Cl)c(Cl)c2)c1` (stereo partly drawn) [TCMDC-140855], for which the “% Inhibition” value turned out to be 48.17%.

For `CCCC(=O)c1cnc2c(I)cccc2c1Nc1ccccc1C` [TCMDC-138960], the “% Inhibition” value is reported as -3.378%. With `C=CCOC(=O)N1CCC(CNCc2ccc(-c3cccc(-c4nc5cccc(C)c5[nH]4)c3)cc2)C1.O=C(O)C(F)(F)F` (stereo not drawn) [TCMDC-133039], the “% Inhibition” value is given as 9.6%. For `Cc1ccc(NC(=O)c2ccc3ncccc3c2)cc1OC1CCN(Cc2ccsc2)CC1` [TCMDC-134270] the value was 12.12%; for `O=C(Nc1ccccc1)N(Cc1cccc(-c2cccc(CNCCc3ccccc3)c2)c1)C1CCN(Cc2ccccc2)CC1` [TCMDC-140587], 90.55%; for `CC(=O)c1ccc2cc(C(=O)NC3CCC(CCN4CCc5ccc(-c6noc(C)n6)cc5CC4)CC3)[nH]c2c1` (stereo not drawn) [TCMDC-140072], -66.89%. For `O=C(N[C@@H](Cc1ccccc1)C(=O)NCCN1CCCCC1)c1ccc(O)c(-c2ccc(Cl)c(Cl)c2)c1` [TCMDC-140859] the value was 10.94%. For `COC(=O)c1ccc2nc(-c3ccc(/C=C/C(=O)NCc4ccc(Cl)c(Cl)c4)cc3)[nH]c2c1` [TCMDC-140447] the value was 71.15%; for `Cc1cccc2[nH]c(-c3ccc(-c4ccc(NC(=O)CN5CCN(C)CC5)cc4)cc3)nc12` [TCMDC-136975], 64.7%; for `COc1ccc(CCNc2nc(NCc3ccccc3)c3cc(OC)c(OC)cc3n2)cc1OC` [TCMDC-132017], 95.97%.

In the case of `COc1ccc(CNCc2ccsc2)cc1-c1ccc(S(=O)(=O)NCCN2CCCC2)s1` [TCMDC-132298], the “% Inhibition” value turned out to be 91.71%.

On to `Oc1ccc(CCNCCCCCCNCCc2ccc(Cl)cc2)c(Cl)c1O` [TCMDC-131266], for which the “% Inhibition” value came to 111.4%.

Take `NCCCCNc1cc(-c2ccnc(Nc3cccc(Cl)c3)n2)ccn1` [TCMDC-134683]: the “% Inhibition” value is listed as 70.36%.

Take `O=C(Nc1ccc(Cl)cc1)Nc1ccc(-c2cccc(-c3nc4ccccc4[nH]3)c2)cc1` [TCMDC-133187]: the “% Inhibition” value is on record as -14.37%. For `CN(C)Cc1c(O)ccc2oc(Cc3ccccc3)cc12` [TCMDC-125816] the value was 62.06%. For `COc1cc(CCON2C(N)=NC(N)=NC2(C)C)cc(OC)c1OC` [TCMDC-131368] the value was -0.5645%; for `COc1ccc(CNCc2ccc(F)cc2)cc1-c1cccc(S(=O)(=O)NCCN2CCCC2)c1` [TCMDC-132223], 101.2%. For `CC(=O)NCCNc1nccc(N2CCc3ncnc(Nc4ccc(OCc5ccccn5)c(Cl)c4)c3C2)n1` [TCMDC-135447] the value was 3.253%; for `CCN(Cc1ccc(-c2ccc(C(F)(F)F)cc2)cc1)C(=O)Cn1c(SCc2cccc(F)c2F)cc(=O)c2cc(CN3CCCCC3)ccc21` [TCMDC-141592], 106.5%. Consider `CCOc1cc2c(cc1OCC)C(c1ccc(O)c(Cl)c1)NCC2` (stereo not drawn) [TCMDC-125439], for which the “% Inhibition” value is 10.77%. For `COc1cccc(CCc2nc3c(N4CCC(Cc5ccccc5)CC4)cccc3n2CC2CNCCO2)c1` (stereo not drawn) [TCMDC-133535] the value was 83.91%; for `CN1CC[C@@H](Oc2cc(CNC(=O)c3ccc(-c4ccc(Cl)cc4)s3)ccc2C(F)(F)F)C1` [TCMDC-136151], -38.31%. For `CCCc1ccc(S(=O)(=O)NC2CCN(c3ccnc(Nc4ccc(OC)cc4)n3)C2)cc1` (stereo not drawn) [TCMDC-133613] the value was 30.72%; for `O=C(NCCCCCN1CCC(c2c[nH]c3ccccc23)CC1)Nc1cccc(Br)c1` [TCMDC-139116], -20.19%; for `Cc1ccc(C)c(C2CCN(CCCCNC(=O)c3ccc(NC(=O)c4ccc(Cl)cc4)cc3)CC2)c1` [TCMDC-138330], -7.9%. For `CN1CCN(CC(=O)Nc2ccc(-c3ccc(-c4nc5ccc(C(F)(F)F)cc5[nH]4)cc3)cc2)CC1` [TCMDC-136985], the “% Inhibition” value stood at -42.42%. For `Cc1csc(-c2nc(NCc3cccnc3)ncc2-c2ccsc2)n1` [TCMDC-124841] the value was 9.704%. For `COc1ccc2ncc(C#N)c(CCN3CCC(NCc4ccc5c(c4)NC(=O)CO5)CC3)c2c1` [TCMDC-135645] the value was -0.6152%; for `CCCCCCCN1CC[C@@H](CCCc2ccnc3ccc(OCCCCNC(N)=O)cc23)[C@@H](CC)C1` [TCMDC-139835], 110.9%. Consider `CC(=O)Nc1ccc(CN2CCc3ccc(NS(=O)(=O)c4ccc(-c5cccc(C(F)(F)F)c5)cc4)cc3CC2)s1` [TCMDC-132328], for which the “% Inhibition” value is reported as 7.357%. For `Cc1cc(NC(=O)c2cccs2)ccc1OC1CCN(Cc2ccc(F)cc2)C1` (stereo not drawn) [TCMDC-133754] the value was 20.26%.
